High-throughput results deposited in PubChem BioAssay by ICCB-Longwood Screening Facility, Harvard Medical School.
Many of the other results were omitted from the sample, so hits are more common in it than they were.
Bm FixLJ act – B. multivorans fixK reporter activation; B. multivorans fixK-promoter GFP reporter, 18 h; stronger effect = higher value; z-score (test concentration not listed); hit rate 0.3% among 29,000;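 active means replicate mean overnight rise in green fluorescent reporter signal, 3 or more SD over negative controls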
An asterisk follows results filed as active.

SMILES	Bm FixLJ act
COc1ccc(NC(=O)CSc2oc(-c3cccs3)nc2S(=O)(=O)c2ccc(C)cc2)c(OC)c1	-1.31
COc1ccc(NC(=O)CSc2oc(-c3cccs3)nc2S(=O)(=O)c2ccccc2)c(OC)c1	3.66*
CN(CC1COCCO1)C(=O)c1ccc(-c2ccc(O)c(C(=O)O)c2)cc1 (stereo not given)	0.46
CCCc1nc(C)cc(-c2ccc(C(=O)NCc3cnn(C)c3C)cc2)n1	-1.17
COc1ccc(OC)c(NC2=C(c3ccccc3)C(=O)c3ccccc32)c1	-0.05
CC(=O)c1[nH]c(C)c(C(=O)NCc2noc(-c3ccco3)n2)c1C	0.05
CCNC(=O)CN1CCc2[nH]nc(-c3ccc(-c4ccccc4)cc3)c2C1	0.9
Cc1cc(C(=O)NC2CCN(C(=O)c3c(Cl)c(C)nn3C)CC2O)no1 (stereo not given)	0.79
Cc1ccc(NC2=C(c3ccc(C(F)(F)F)cc3)C(=O)c3ccccc32)cc1C	3.28*
CCCCCn1c(=N)c(S(=O)(=O)c2ccc(C)cc2)cc2c(=O)n3cc(C)ccc3nc21	-1.38
COc1cc(C(c2c(C)[nH][nH]c2=O)c2c(C)[nH][nH]c2=O)ccc1OC(=O)c1ccccc1OC	0.53
O=S(=O)(c1ccccc1)c1nc(-c2ccccc2Cl)oc1N1CCCCCC1	3.2*
O=C(c1nc2ccccn2c1-c1nc2ccccc2[nH]1)N1CCOCC1	0.12
CC1(C2CC2)Cc2nnc(CCc3nc4ccccc4[nH]3)n2C1 (stereo not given)	-1.32
Cc1cccc(N2CCN(S(=O)(=O)c3cc(Cl)ccc3Cl)CC2)c1C	0.22
COc1ccc(OCC2CCCN(C(=O)c3ccc4nc(C)[nH]c4c3)C2)cc1 (stereo not given)	3.36*
COc1cccc(OCc2cc(C(=O)NC(C(N)=O)C(C)C)n[nH]2)c1 (stereo not given)	-1.05
Cc1nnc(N2CCN(c3cnn(-c4ccccc4)c(=O)c3Cl)CC2)o1	-2.98
CCC(C)Sc1oc(-c2ccco2)nc1S(=O)(=O)c1ccc(C)cc1 (stereo not given)	5.48*
COCC(=O)Nc1ccc(NC(=O)Cn2ncc3ccccc32)cc1OC	-0.87
COc1ccccc1NC(=O)CSc1oc(-c2ccco2)nc1S(=O)(=O)c1ccc(C)cc1	-1.53
O=C1c2ccccc2-c2onc3c(NCCO)cc(NC4CCCCC4)c1c23	-1.7
CC(=O)c1ccc(C(=O)NC(C)c2nnc(C(C)C)o2)s1 (stereo not given)	-0.45
CN(C)c1ncc(C=CC(=O)NC2(C(N)=O)CCCC2)cn1	-0.35
Cc1ccccc1Cn1c2ccccc2c2cnn(CC(=O)NC3CCCCCC3)c(=O)c21	-1.25
SMILES	Bm FixLJ act
Cc1ccc(S(=O)(=O)c2nc(-c3ccco3)oc2SCc2ccccc2Cl)cc1	0.63
O=C1C2=C(Nc3ccccc3SC2c2ccc(C(F)(F)F)cc2)c2ccccc21 (stereo not given)	1.37
Cc1ccc(NC(=O)c2oc3ccccc3c2NC(=O)Cc2ccccc2)cc1	-0.81
Cc1ccc(S(=O)(=O)N(CCc2ccccc2)CC(=O)Nc2ccc(Br)cc2)cc1	3.11*
Cc1cc(C)c(NC(=O)Cn2c(=O)n(Cc3ccc(C(=O)NCc4ccco4)cc3)c(=O)c3sccc32)c(C)c1	4.53*
CC(C)c1ccc(C2Sc3ccccc3NC3=C2C(=O)c2ccccc23)cc1 (stereo not given)	2.65
O=c1oc2c3c(ccc2c2ccccc12)OCN(Cc1ccccc1Cl)C3	0.8
CC(C)Oc1cc(N2CCCC(C(=O)c3ccccn3)C2)nc(N)n1 (stereo not given)	-0.06
CC(C)n1ncnc1-c1ccc(C(=O)NC2CCN(C)C2=O)cc1 (stereo not given)	-1.76
CCc1ccc2ncc3c(-c4ccccc4)nn(-c4ccccc4)c3c2c1	3.31*
Cc1ccc(S(=O)(=O)c2nc(-c3ccccc3Cl)oc2N2CCCCCC2)cc1	1.15
Cc1nc2ccc(C(=O)N3CCCC4(CCc5cn[nH]c54)C3)cc2[nH]1 (stereo not given)	-0.79
CC[C@@]1(C(=O)O)CC(C(=O)NCCCO)C(c2ccc(OC)cc2)N1C (stereo not given in full)	0.23
CCc1nnc(CNC(=O)CC2C(=O)NCCN2C(C)C)s1 (stereo not given)	-0.65
CCc1ncc(C(=O)N(Cc2ccccn2)Cc2ccc(C)s2)cn1	0.15
O=C(CCn1cnc2ccccc21)NCc1cn[nH]c1-c1ccc(F)cc1	0.13
CCc1ccc2occ(CC(=O)Nc3ccc(C)c(C)c3)c2c1	3.44*
CN(CC1Cc2ccccc2CN1C)C(=O)CCC(=O)Nc1ccc2c(c1)CCC2 (stereo not given)	0.6
O=C(O)c1ccc(NCc2nc3ccccc3n2CCOc2ccccc2Cl)cc1	0.09
COc1ccc(C2=NC(c3ccccc3)=Nc3ccc(C)cc3N2)cc1	-0.44
Cc1ccc2nc(-c3ccc(NC(=O)C(F)(F)F)cc3)sc2c1	-2.52
COc1ccc(O)c(C2=Nc3ccccc3N=C(c3ccccc3)C2)c1	3.7*
Cc1cc(C)c(Cn2c3ccccc3c3cnn(CC(=O)NCCC4=CCCCC4)c(=O)c32)c(C)c1	-1.87
Cc1cc(CC2CN(C(=O)c3ccc(C)[nH]c3=O)CC2O)n[nH]1 (stereo not given)	-1.91
N#Cc1ccc(N2CCN(C(=O)c3ccc(CN4CCCCC4)cc3)CC2)cc1	-1.72
